Data taken from PubChem BioAssay (EPA / NIEHS).
Results filed as inconclusive are left out. Activity calls are given as the source filed them. Rule for the calls: active = hit-call score of the fitted dose curve at least 0.9, where 1 is the maximum; inconclusive = response in the unintended direction; inactive = score below 0.9.

Experiments:
[1] = target: Cellular tumor antigen p53 (Homo sapiens) (UniProt P04637); assay: TOX21_p53_BLA_p2_ratio: Tox21 HCT-116 p53 Agonism Beta-lactamase Assay, Ratio, Phase 2 (AID 2283592)
How it was run: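 HCT116 p53-bla; 4000 cells/well; 5 h pre-incubation; cpd in DMSO, 217-fold dilution; 16 h 37C/5% CO2; CCF4-AM 2 h RT; Ex 405, Em 460/530 ratio; DMSO = baseline; positive fitting direction.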

[2] = TOX21_p53_BLA_p3_viability: Viability Assessment in the Tox21 HCT-116 p53 Agonism Beta-lactamase Assay, Phase 3 (AID 2283593);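 note: cells exposed to compound for 16 h before reading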
How it was run: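 Cellular ATP was quantified by CellTiter-Glo luminescence, read after 30 min at room temperature. Beforehand, HCT116 cells (4000/well) received compound 5 h post-seeding, 217-fold diluted from DMSO, then incubated 16 h at 37C.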

[3] = target: Cellular tumor antigen p53 (Homo sapiens) (UniProt P04637); assay: TOX21_p53_BLA_p3_ratio: Tox21 HCT-116 p53 Agonism Beta-lactamase Assay, Ratio, Phase 3 (AID 2283596)
How it was run: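 HCT116 p53-bla cells (4000/well) given compound in DMSO (217-fold dilution) after 5 h, incubated 16 h at 37C. CCF4-AM substrate 2 h at room temperature; 460/530 nm emission ratio, gain fitted against DMSO.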

[4] = TOX21_p53_BLA_p4_viability: Viability Assessment in the Tox21 HCT-116 p53 Agonism Beta-lactamase Assay, Phase 4 (AID 2283597);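 note: hits lower the luminescence signal meaning cytotoxicity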
How it was run: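 Cells plated, 5 h pre-incubation; DMSO compounds pinned (217-fold dilution); 16 h, 37C/5% CO2; CCF4-AM 2 h RT; CellTiter-Glo 30 min RT; luminescence read.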

[5] = target: Cellular tumor antigen p53 (Homo sapiens) (UniProt P04637); assay: TOX21_p53_BLA_p5_ratio: Tox21 HCT-116 p53 Agonism Beta-lactamase Assay, Ratio, Phase 5 (AID 2283599)
How it was run: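 Beta-lactamase reporter ratio (blue 460 nm over green 530 nm, 405 nm excitation) after 2 h CCF4-AM loading, in HCT-116 cells exposed 16 h at 37 C to compounds pinned at 217-fold dilution. Increases relative to DMSO baseline scored.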

[6] = TOX21_p53_BLA_p5_viability: Viability Assessment in the Tox21 HCT-116 p53 Agonism Beta-lactamase Assay, Phase 5 (AID 2283600)
How it was run: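 4000 cells/well; 5 h pre-incubation; DMSO compounds pin-transferred, 217-fold dilution; 16 h, 37C/5% CO2; CCF4-AM 2 h RT; CellTiter-Glo 30 min RT; luminescence.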

[7] = target: Cellular tumor antigen p53 (Homo sapiens) (UniProt P04637); assay: TOX21_p53_BLA_p4_ratio: Tox21 HCT-116 p53 Agonism Beta-lactamase Assay, Ratio, Phase 4 (AID 2283601)
How it was run: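 Signal is the blue/green (460nm/530nm) ratio of cleaved versus uncleaved CCF4-AM substrate, read after 2 h substrate loading. Cells were HCT116 carrying the p53-responsive beta-lactamase reporter, dosed 16 h at 37C, 5% CO2; CellTiter-Glo measured in parallel.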

Measured: AC50

Sequence of Cellular tumor antigen p53 (Homo sapiens) (P04637 whole entry, looked up): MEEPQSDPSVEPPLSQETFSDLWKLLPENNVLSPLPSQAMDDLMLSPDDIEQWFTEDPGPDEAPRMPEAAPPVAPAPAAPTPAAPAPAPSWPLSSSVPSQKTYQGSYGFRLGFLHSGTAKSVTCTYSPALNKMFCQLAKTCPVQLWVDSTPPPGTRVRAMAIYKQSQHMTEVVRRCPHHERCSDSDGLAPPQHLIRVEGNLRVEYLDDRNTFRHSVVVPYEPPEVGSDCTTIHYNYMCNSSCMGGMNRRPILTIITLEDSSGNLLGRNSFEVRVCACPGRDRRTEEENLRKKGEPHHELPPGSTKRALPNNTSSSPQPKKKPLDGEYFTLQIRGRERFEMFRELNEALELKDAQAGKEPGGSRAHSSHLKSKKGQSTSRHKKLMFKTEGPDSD

O=C(Cl)c1cc(Cl)cc(Cl)c1
not listed: [7]
inactive: all other assays above

CC1=NS(=O)(=O)c2cc(Cl)ccc2N1
not listed: [6] | [7]
inactive: all other assays above

CCCCN1CCCC[C@H]1C(=O)Nc1c(C)cccc1C
not listed: [7]
inactive: all other assays above

NCCc1ccc(O)c(O)c1
not listed: [7]
inactive: all other assays above

CC1=C(C=O)C(C)(C)CC=C1
not listed: [6] | [7]
inactive: all other assays above

CO[C@@H]1[C@@H](O[C@@H]2O[C@H](C)[C@@H](O[C@H]3C[C@](C)(O)[C@@H](O)[C@H](C)O3)[C@H](N(C)C)[C@H]2O)[C@H](CC=O)C[C@@H](C)[C@H](O[C@H]2CC[C@H](N(C)C)[C@@H](C)O2)/C=C\C=C\C[C@@H](C)OC(=O)C[C@H]1O
not listed: [6] | [7]
inactive: all other assays above

Cc1cccc(C)c1Nc1ncccc1C(=O)O
active: [1] 43.8 µM
inactive: all other assays above

O=C(O)Cc1cn(-c2ccccc2)nc1-c1ccc(Cl)cc1
inactive: all assays above

O=C(O)O
inactive: all assays above

Cc1cc2c(cc1S(N)(=O)=O)S(=O)(=O)CCC2
inactive: all assays above

[O-][n+]1cccc(CO)c1
not listed: [6] | [7]
inactive: all other assays above

CCN1CC(CCN2CCOCC2)C(c2ccccc2)(c2ccccc2)C1=O (stereo not drawn)
not listed: [6] | [7]
inactive: all other assays above

COC1[C@@H](O[C@@H]2O[C@H](C)[C@@H](O[C@H]3C[C@@](C)(O)[C@H](OC(=O)CC(C)C)[C@H](C)O3)[C@H](N(C)C)[C@H]2O)[C@@H](CC=O)C[C@@H](C)[C@@H](O)/C=C/C=C/C[C@@H](C)OC(=O)C[C@H]1OC(C)=O (stereo partly drawn)
inactive: [1] | [2] | [3] | [4]

CCCCOC(=O)c1ccc(N)cc1
inactive: all assays above

CCOC(=O)CC#N
inactive: all assays above

CC(N)C12CC3CC(CC(C3)C1)C2 (stereo not drawn)
not listed: [7]
inactive: all other assays above

Cc1cccn2c(=O)c(-c3nnn[nH]3)cnc12
not listed: [7]
inactive: all other assays above

Nc1cc(C(Cl)=C(Cl)Cl)c(S(N)(=O)=O)cc1S(N)(=O)=O
inactive: all assays above

CCCCCCCCCCCl
inactive: all assays above

CC12CCC(CC1=O)C2(C)C (stereo not drawn)
inactive: all assays above

NC(=O)c1ccccc1C(N)=O
active: [1] 72.7 µM | [5] 73.1 µM
inactive: all other assays above

COc1cc2c(cc1N)oc1ccccc12
active: [7] 66.1 µM
inactive: all other assays above

COc1cccc(N(C)C(=S)Oc2ccc3c(c2)CCCC3)n1
inactive: all assays above

O=C(NOCC1CC1)c1ccc(F)c(F)c1Nc1ccc(I)cc1Cl
active: [1] 7.89 µM | [2] 23 µM | [3] 23.9 µM | [4] 23 µM | [5] 20.5 µM | [6] 19.7 µM | [7] 30.5 µM

CC1(C)O[C@H]2CC(=O)OC[C@]23[C@H]2CC[C@@]4(C)[C@H](c5ccoc5)OC(=O)[C@H]5O[C@]54[C@]2(C)C(=O)C[C@@H]13
inactive: all assays above

CC(C)(C)NCC(O)c1ccc(O)c(CO)c1 (stereo not drawn)
inactive: all assays above

Cc1cn([C@H]2C[C@H](O)[C@@H](CO)O2)c(=O)[nH]c1=O
inactive: all assays above

O=C(O)Cc1ccccc1Oc1ccc(Cl)cc1Cl
inactive: all assays above
